The values that follow come from the supplement of paper PMC12024529.

Where “and” joins values, the source holds several entries; their conditions need not be identical. Equal values may be shown once.

This experiment relates to HEK293 WT BDD-FVIII-Gluc. Kind of experiment: secreted FVIII-Gluc luciferase Z-score vs DMSO control; higher = more FVIII-Gluc secretion. As to conditions: 5 µM. The protocol:
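Natural plant-compound library (480 compounds, ST catalogue IDs) screened on HEK293 cells stably expressing WT BDD-FVIII-Gaussia luciferase fusion at 5 µM. Secreted Gluc activity in the medium is given as a Z-score relative to DMSO controls.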
As for `N[C@@H](CSCC(=O)O)C(=O)O`, the “secreted FVIII-Gluc luciferase Z-score” value was 0.103. In the case of `N=C(N=C(N)N)N1CCOCC1` it was 0.384; in that of `Cc1cc2nc3c(=O)[nH]c(=O)nc-3n(CC(O)C(O)C(O)CO)c2cc1C` (centres undefined), 0.252. With `COc1ccc2c(C)cc(=O)oc2c1`, the “secreted FVIII-Gluc luciferase Z-score” value came out at 0.626. With `COc1ccc2c(=O)cc(-c3ccc(O)cc3)oc2c1` the figure was 0.228. For the compound `COc1cc(CNC(=O)CCCCCCC(C)C)ccc1O`, the “secreted FVIII-Gluc luciferase Z-score” value is -0.541. On to `Nc1ncnc2c1ncn2C1OC(COP(=O)(O)OP(=O)(O)OP(=O)(O)O)C(O)C1O` (centres undefined), for which the “secreted FVIII-Gluc luciferase Z-score” value was found to be 0.477. `CC(C)CC(NC(=O)C(NC(=O)NC(Cc1ccccc1)C(=O)O)C1CCN=C(N)N1)C(=O)NC(C=O)Cc1ccccc1` (centres undefined): the “secreted FVIII-Gluc luciferase Z-score” value came out at 0.979. In the case of `COc1c(-c2ccccc2)oc2c(ccc3occc32)c1=O` it was 0.489; in that of `COc1ccc(CCN(C)CCCC(C#N)(c2ccc(OC)c(OC)c2)C(C)C)cc1OC` (centres undefined), 0.188. In the case of `O=c1cc(-c2ccccc2)oc2cc(O)c(O)c(O)c12` it was -0.284; in that of `O=c1c(O)c(-c2cccc(O)c2)oc2ccccc12`, -0.392; in that of `CN1CCc2cccc3c2C1Cc1ccc(O)c(O)c1-3` (centres undefined), -0.131. With `O=C(O)c1cc(O)c2c(c1)[C@@H]([C@H]1c3cc(C(=O)O)cc(O)c3C(=O)c3c(O[C@@H]4O[C@H](CO)[C@@H](O)[C@H](O)[C@H]4O)cccc31)c1cccc(O[C@@H]3O[C@H](CO)[C@@H](O)[C@H](O)[C@H]3O)c1C2=O` the figure was 0.274; with `CC(Cc1ccc(O)c(O)c1)C(C)Cc1ccc(O)c(O)c1` (centres undefined), 0.14; with `O=c1cc(-c2ccccc2)oc2cc(O)cc(O)c12`, 0.596.

Turning to `O=c1cc(-c2ccc(O)c(O)c2)oc2cccc(O)c12`, the “secreted FVIII-Gluc luciferase Z-score” value is -0.512. As to `O=C(/C=C/c1ccc(O)c(O)c1)O[C@@H]1CC(O)(C(=O)O)CC(O)C1O` (some centres undefined), the “secreted FVIII-Gluc luciferase Z-score” value turned out to be 0.588. In the case of `COc1ccc2c(c1OC)C(Cc1ccccc1)N1CCc3cc4c(cc3C1=C2)OCO4` (centres undefined) it was 0.115. With `COc1cc2oc(-c3ccccc3)cc(=O)c2cc1OC` the figure was 0.82; with `NC(CC(=O)O)C(=O)O` (centres undefined), 0.487; with `N[C@@H](Cc1c[nH]cn1)C(=O)O`, 0.64. With `COc1ccc(-c2coc3ccc(OC4OC(COC(C)=O)C(OC(C)=O)C(OC(C)=O)C4OC(C)=O)cc3c2=O)cc1` (centres undefined) the figure was -1.1; with `Nc1ncnc2c1ncn2[C@@H]1O[C@H](CO)[C@@H](O)[C@H]1O`, 0.566; with `CC1CCC2[C@](C)(CO)C(O)CC[C@]2(C)C12CCC(CO)(CCO)O2` (some centres undefined), 0.9. `COc1cc2ccc(=O)oc2cc1O`: the “secreted FVIII-Gluc luciferase Z-score” value is 0.0462. Turning to `OC[C@@H]1OC(O)[C@@H](O)[C@H](O)[C@H]1O[C@H]1O[C@H](CO)[C@@H](O)[C@H](O)[C@H]1O` (some centres undefined), the “secreted FVIII-Gluc luciferase Z-score” value is 0.204. With `CC(=O)Nc1nc2nc[nH]c2c(=O)[nH]1` the figure was 0.475; with `COc1cccc(-c2cc(=O)c3cc(O)ccc3o2)c1`, 0.695. With `CC(C)=CCC[C@H](C)CCO` the figure was 0.0595. In the case of `CC(C)C1=CC2=CCC3C(C)(C(=O)O)CCC[C@]3(C)C2CC1` (some centres undefined), the “secreted FVIII-Gluc luciferase Z-score” value stood at 0.107. With `C[C@H](CCC(=O)O)[C@H]1CC[C@H]2[C@@H]3C(=O)C[C@@H]4CC(=O)CC[C@]4(C)[C@H]3CC(=O)[C@]12C` the figure was 0.818; with `O=c1cc[nH]c(=S)[nH]1`, 0.275; with `C=C1CCC2OC2(C)CCC2C1CC2(C)C` (centres undefined), 0.146. With `COc1cc(=O)n(C)c2c(OCC(O)C(C)(C)O)cccc12` (centres undefined) the figure was -1.05. Consider `Cc1c(C(=O)O)c(O)cc2c1C(=O)c1c(O)c([C@H]3O[C@H](CO)[C@@H](O)[C@H](O)[C@H]3O)c(O)c(O)c1C2=O`, for which the “secreted FVIII-Gluc luciferase Z-score” value was 0.527 and 0.738.

Turning to `Cc1cc(O)c2c(c1)C(=O)c1cc(O)cc(O)c1C2=O`, the “secreted FVIII-Gluc luciferase Z-score” value was -0.0482.

Regarding `COc1ccc(-c2coc3cc(OC4OC(CO)C(O)C(O)C4O)cc(O)c3c2=O)cc1` (centres undefined), the “secreted FVIII-Gluc luciferase Z-score” value was -0.0597. On to `COc1ccc(-c2cc(=O)c3ccc(O)cc3o2)cc1`, for which the “secreted FVIII-Gluc luciferase Z-score” value was determined as 1.22.
